“And” between values parts separate entries of the source, which are not always exact repeats. Identical values can stand only once. The panel holds about 83,000 compounds, 20% with a hit somewhere; the sample as a whole holds those more often.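 A percent growth of 40 corresponds to 60% growth inhibition; 0 means no net growth; -100 means all cells died. Active threshold: below 10.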 The source made the active and inactive calls.
Experiments:
Assay in all cases: NCI-60 one-dose screen, 48 h (100 = growth as untreated, 0 = no growth, -100 = all killed)
Conditions in all cases: 10 µM unless noted
SR leukemia = system: SR leukemia
OVCAR-8 ovarian = system: OVCAR-8 ovarian
OVCAR-5 ovarian = system: OVCAR-5 ovarian
OVCAR-4 ovarian = system: OVCAR-4 ovarian
SK-OV-3 ovarian = system: SK-OV-3 ovarian
IGROV1 ovarian = system: IGROV1 ovarian
OVCAR-3 ovarian = system: OVCAR-3 ovarian
HS 578T breast = system: HS 578T breast
NCI/ADR-RES ovarian = system: NCI/ADR-RES ovarian
T-47D breast = system: T-47D breast
BT-549 breast = system: BT-549 breast
MDA-MB-435 melanoma = system: MDA-MB-435 melanoma
SW-620 colon = system: SW-620 colon
HCT-116 colon = system: HCT-116 colon
HCC-2998 colon = system: HCC-2998 colon
KM12 colon = system: KM12 colon
MCF7 breast = system: MCF7 breast
RPMI-8226 leukemia = system: RPMI-8226 leukemia

Measured: growth

O=C1C=CC(n2cc(F)c(=O)[nH]c2=O)O1 (stereo not drawn)
inactive: SR leukemia 13.1% | OVCAR-8 ovarian 62.3% | OVCAR-5 ovarian 128% | OVCAR-4 ovarian 74.9% | SK-OV-3 ovarian 68.2% | IGROV1 ovarian 103% | OVCAR-3 ovarian 57.5% | HS 578T breast 90.9% | NCI/ADR-RES ovarian 85.1% | T-47D breast 65.5% | BT-549 breast 43% | MDA-MB-435 melanoma 46.4% | SW-620 colon 79.7% | HCT-116 colon 40% | HCC-2998 colon 22.3% | KM12 colon 51.6%

Cc1ccc(N)cc1S(=O)(=O)O
inactive: SR leukemia 89.6% and 90.4% | OVCAR-8 ovarian 108% and 100% | OVCAR-5 ovarian 108% and 125% | OVCAR-4 ovarian 104% | SK-OV-3 ovarian 106% and 116% | IGROV1 ovarian 109% and 113% | OVCAR-3 ovarian 108% and 117% | HS 578T breast 100% and 94.9% | NCI/ADR-RES ovarian 106% and 113% | T-47D breast 103% and 117% | BT-549 breast 97.9% | MDA-MB-435 melanoma 115% and 109% | SW-620 colon 104% and 105% | MCF7 breast 105% and 98.8% | HCT-116 colon 103% | HCC-2998 colon 109% and 108% | KM12 colon 98.7% and 104%

O=C(/C=C/C=C/c1ccc2c(c1)OCO2)N1CCCCC1
inactive: SR leukemia 92.4% and 86% | OVCAR-8 ovarian 101% and 97.4% | OVCAR-5 ovarian 96.4% | OVCAR-4 ovarian 103% and 96.8% | SK-OV-3 ovarian 101% and 102% | OVCAR-3 ovarian 121% and 104% | HS 578T breast 104% and 94.8% | NCI/ADR-RES ovarian 98% and 106% | T-47D breast 90.8% and 103% | BT-549 breast 108% | MDA-MB-435 melanoma 98.9% and 104% | SW-620 colon 106% and 101% | MCF7 breast 101% and 82.8% | HCT-116 colon 103% and 98.1% | HCC-2998 colon 102% and 130% | KM12 colon 98.2% and 95%

CCCCCc1cc[n+](CC(=O)c2ccccc2)cc1
inactive: SR leukemia 115% and 100% | OVCAR-8 ovarian 97.2% and 99.3% | OVCAR-5 ovarian 97.6% and 101% | OVCAR-4 ovarian 110% and 85.2% | SK-OV-3 ovarian 101% and 105% | OVCAR-3 ovarian 94.9% and 105% | HS 578T breast 106% | NCI/ADR-RES ovarian 98.6% and 103% | T-47D breast 95.4% and 101% | BT-549 breast 95.9% | MDA-MB-435 melanoma 105% | SW-620 colon 96.7% and 104% | MCF7 breast 104% and 93.7% | HCT-116 colon 95.3% and 91.9% | HCC-2998 colon 105% | KM12 colon 102% and 104%

O=C(c1ccncc1)c1c(Cc2ccccc2)ccc2ccccc12
inactive: SR leukemia 107% | OVCAR-8 ovarian 82.5% | OVCAR-5 ovarian 87.5% | OVCAR-4 ovarian 82.7% | SK-OV-3 ovarian 120% | OVCAR-3 ovarian 98% | HS 578T breast 95.3% | NCI/ADR-RES ovarian 88.2% | T-47D breast 113% | MDA-MB-435 melanoma 83.2% | SW-620 colon 90.4% | MCF7 breast 101% | HCT-116 colon 82% | HCC-2998 colon 37.3% | KM12 colon 102%
active: BT-549 breast -7.98%

C/C(=C\c1ccccc1)C(O)C(=O)c1nc2ccc([N+](=O)[O-])cc2[nH]c1=O (stereo not drawn)
inactive: SR leukemia 102% | OVCAR-8 ovarian 96.6% | OVCAR-5 ovarian 96% | OVCAR-4 ovarian 114% | SK-OV-3 ovarian 105% | IGROV1 ovarian 102% | OVCAR-3 ovarian 113% | HS 578T breast 94.7% | NCI/ADR-RES ovarian 87.7% | T-47D breast 77.5% | BT-549 breast 78.9% | MDA-MB-435 melanoma 99.5% | SW-620 colon 104% | MCF7 breast 79.3% | HCT-116 colon 91.4% | HCC-2998 colon 106% | KM12 colon 90.3%

N=c1sc2ccccc2n1CC(=O)O
active: OVCAR-8 ovarian 4.81%
inactive: SR leukemia 106% | OVCAR-5 ovarian 110% | OVCAR-4 ovarian 115% | SK-OV-3 ovarian 106% | IGROV1 ovarian 107% | OVCAR-3 ovarian 114% | HS 578T breast 92% | NCI/ADR-RES ovarian 108% | T-47D breast 95.8% | BT-549 breast 99.2% | MDA-MB-435 melanoma 113% | SW-620 colon 103% | MCF7 breast 99% | HCT-116 colon 95.7% | HCC-2998 colon 108% | KM12 colon 106%

CC(CN(C)C)CN1c2ccccc2Sc2ccccc21 (stereo not drawn)
inactive: SR leukemia 79.1% and 96.2% and 45.7% | OVCAR-8 ovarian 95.7% and 109% and 101% | OVCAR-5 ovarian 88.9% and 79.7% | OVCAR-4 ovarian 88.1% and 102% and 84% | SK-OV-3 ovarian 97.2% and 95.8% and 101% | IGROV1 ovarian 73.5% and 92% | OVCAR-3 ovarian 114% and 98.6% and 90.7% | HS 578T breast 77.5% and 91.1% and 67.1% | NCI/ADR-RES ovarian 79.2% and 85.1% and 81.4% | T-47D breast 79.4% and 88.3% | BT-549 breast 79% and 91.8% and 80.2% | MDA-MB-435 melanoma 76.3% and 85% and 75.7% | SW-620 colon 86.9% and 83.8% and 88.8% | MCF7 breast 88.2% and 94.2% and 82.2% | HCT-116 colon 59.3% and 63.9% and 94.9% | HCC-2998 colon 78.4% and 97.8% and 83.4% | KM12 colon 95.4% and 104% and 89.5%

CCc1ccc(OC(=O)CCl)cc1
inactive: SR leukemia 101% | OVCAR-8 ovarian 101% | OVCAR-5 ovarian 107% | OVCAR-4 ovarian 95.6% | SK-OV-3 ovarian 112% | IGROV1 ovarian 108% | OVCAR-3 ovarian 104% | HS 578T breast 110% | NCI/ADR-RES ovarian 103% | BT-549 breast 109% | MDA-MB-435 melanoma 100% | SW-620 colon 109% | MCF7 breast 103% | HCT-116 colon 102% | HCC-2998 colon 104% | KM12 colon 95%

CNc1ccc(O)cc1
inactive: RPMI-8226 leukemia 102% and 87.4% | OVCAR-8 ovarian 96.7% and 106% | OVCAR-5 ovarian 114% and 107% | OVCAR-4 ovarian 94.5% and 106% | SK-OV-3 ovarian 105% and 108% | IGROV1 ovarian 135% and 119% | OVCAR-3 ovarian 113% and 114% | HS 578T breast 115% and 142% | NCI/ADR-RES ovarian 114% and 102% | T-47D breast 108% and 101% | BT-549 breast 107% and 103% | MDA-MB-435 melanoma 107% and 101% | SW-620 colon 103% and 89.9% | HCT-116 colon 108% and 97.3% | HCC-2998 colon 124% and 105% | KM12 colon 112% and 91.3%

CCOP(=O)(OCC)/C(C#N)=C/c1c(C)[nH]c2ccccc12
inactive: RPMI-8226 leukemia 88.8% | OVCAR-8 ovarian 94.8% | OVCAR-5 ovarian 103% | OVCAR-4 ovarian 41% | SK-OV-3 ovarian 100% | IGROV1 ovarian 105% | OVCAR-3 ovarian 105% | HS 578T breast 90.8% | NCI/ADR-RES ovarian 97.9% | T-47D breast 85.1% | BT-549 breast 98.3% | MDA-MB-435 melanoma 12.9% | SW-620 colon 98.2% | HCT-116 colon 101% | HCC-2998 colon 107% | KM12 colon 100%

CC1CC(O)CC(C)(C)C1.CC1CC(O)CC(C)(C)C1.CC1CC(O)CC(C)(C)C1.CC1CC(O)CC(C)(C)C1.[Ti] (stereo not drawn)
inactive: RPMI-8226 leukemia 96.5% | OVCAR-8 ovarian 106% | OVCAR-5 ovarian 114% | OVCAR-4 ovarian 127% | SK-OV-3 ovarian 91.4% | IGROV1 ovarian 101% | OVCAR-3 ovarian 122% | HS 578T breast 99.9% | NCI/ADR-RES ovarian 99.1% | T-47D breast 92.7% | MDA-MB-435 melanoma 99.6% | SW-620 colon 99.8% | MCF7 breast 99.8% | HCT-116 colon 99.5% | HCC-2998 colon 110% | KM12 colon 103%

COc1ccc2oc3cc(NCCN(C)C)ccc3c(=O)c2c1
inactive: RPMI-8226 leukemia 103% and 73.2% | OVCAR-8 ovarian 88% and 63.4% | OVCAR-5 ovarian 88.2% and 87.1% | OVCAR-4 ovarian 106% and 91.7% | SK-OV-3 ovarian 92.5% and 55% | IGROV1 ovarian 90.3% and 88.4% | OVCAR-3 ovarian 121% and 107% | HS 578T breast 105% and 83.9% | NCI/ADR-RES ovarian 90.5% and 69.6% | T-47D breast 80.6% and 63.4% | BT-549 breast 97.2% and 93.9% | MDA-MB-435 melanoma 85.8% and 70.8% | SW-620 colon 78% and 55.4% | MCF7 breast 84.4% and 67.8% | HCT-116 colon 93.9% and 54.1% | HCC-2998 colon 97.4% and 77.1% | KM12 colon 90.1% and 79.8%
